Screening results from PubChem.
GLD-1 TGE inh: GLD-1/TGE RNA complex disruptors, primary screen, biochemical, fluorescence polarization; 320,000 tested, 0.44% active; inhibition, % at 5.96 µM; purified GLD-1 + fluorescein TGE RNA; Female germline-specific tumor suppressor gld-1 (Caenorhabditis elegans), Q17339; AID 2280, 2010;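 active means percent inhibition above a per-plate cutoff, the plate mean of test compounds plus 3 SD, cut at about 30% in these data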;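 further: 0% = DMSO wells with GLD-1 and probe and 100% = wells lacking GLD-1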
MCL1-BIM inh: inhibitors of MCL1 binding to BIM-BH3, primary screen, biochemical, fluorescence polarization; inhibition, % at 10.9 µM; AID 2057, 2009; Induced myeloid leukemia cell differentiation protein Mcl-1 (Homo sapiens), Q07820; GST-MCL1 / FITC-Bim-BH3 fluorescence polarization; 320,000 tested, 0.68% active;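 active means inhibition above the mean inhibition of all tested compounds plus 3 SD, set per campaign, cut at about 40% in these data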;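 further: 0% = DMSO wells and 100% = unlabeled Bim-BH3 peptide control; higher means more loss of mP so more displacement of Bim peptide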
Bcl-xL primary: inhibitors of human Bcl-xL, primary screen, biochemical, fluorescence polarization, HTS | AID 2129, 2009 | inhibition, % at 10.9 µM | 320,000 tested, 0.7% active | GST-Bcl-xL / FITC-Bim BH3 peptide fluorescence polarization;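 active means inhibition above the mean of all tested compounds plus 3 SD, cutoff set per campaign, cut at about 30% in these data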;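 further: 0% = DMSO wells and 100% = unlabeled Bim-BH3 peptide competitor; inhibitors lower millipolarization by displacing the labeled peptide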
Target sequence (Q07817 whole entry, looked up): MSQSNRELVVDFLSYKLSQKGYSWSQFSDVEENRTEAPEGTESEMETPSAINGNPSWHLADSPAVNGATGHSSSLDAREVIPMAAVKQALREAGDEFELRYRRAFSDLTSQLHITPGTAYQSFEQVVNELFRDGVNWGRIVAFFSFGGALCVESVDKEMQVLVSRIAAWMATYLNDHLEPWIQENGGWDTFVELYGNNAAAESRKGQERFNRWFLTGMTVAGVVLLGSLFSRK
Mcl1-Noxa inh: Mcl-1/Noxa binding inhibitors, primary screen, biochemical, TR-FRET, 1536-well; Induced myeloid leukemia cell differentiation protein Mcl-1 (Homo sapiens), Q07820; TR-FRET Mcl-1/Noxa peptide binding, 2 h; inhibition, % at 21.7 µM; 220,000 tested, 1.5% active; AID 1022, 2008;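 active means compounds that cut the protein-peptide binding signal by more than 50% relative to plate controls in a single-dose test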;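 further: His-tagged Mcl-1 with rhodamine Noxa BH3 peptide and terbium anti-His antibody; 0% = Mcl-1 plus Noxa peptide wells and 100% = peptide-only wells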
Bim-Mcl-1: inhibitors of Bim peptide binding to Mcl-1, primary screen, biochemical, bead-based flow cytometry, multiplex. 190,000 tested, 0.1% active. Bim peptide-Mcl-1 binding. inhibition, % at 10 µM; in the data active means inhibition above about 40%;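 further: 0% = no compound tracer wells and 100% = peptide blocker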
Mcl1-Bid inh: Mcl-1/Bid binding inhibitors, primary screen, biochemical, TR-FRET, 1536-well; AID 1021, 2008; inhibition, % at 21.7 µM; 220,000 tested, 0.97% active; TR-FRET Mcl-1/Bid-Dy647 peptide binding; Induced myeloid leukemia cell differentiation protein Mcl-1 (Homo sapiens), Q07820;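 active means compounds that cut the binding signal by more than half at the single screening dose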;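 further: His-tagged Mcl-1 with europium anti-His antibody binding Bid BH3 peptide; 0% = Mcl-1 plus peptide wells and 100% = peptide-only wells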
Starred values were filed as active, the others as inactive; nt = not tested or not shown. Only some compounds are listed: those with a hit (about 2.3% of all), similar ones and a draw of the others.

SMILES	GLD-1 TGE inh	MCL1-BIM inh	Bcl-xL primary	Mcl1-Noxa inh	Bim-Mcl-1	Mcl1-Bid inh
O=C(O)c1cccc2c1/C(=N/Nc1ccc([N+](=O)[O-])cc1[N+](=O)[O-])c1ccccc1-2	8	13	12	nt	nt	nt
O=[N+]([O-])c1cc(Cl)c(O)c2ncccc12	nt	nt	nt	70*	0	-33
CCC(C)(C(=O)NC1CCCCC1)N(C)C(=O)c1ccccn1 (centres undefined)	1	2	52*	5	-1	-18
NC(=O)CSc1nc2cc(S(=O)(=O)N3CCOCC3)ccc2o1	4	nt	nt	nt	nt	nt
Cc1ccc(N=Nc2ccc(O)c(/C=N\NC(=O)c3ccc(N)cc3)c2)cc1C	5	8	3	86*	-1	-23
N/C(=N\OC(=O)CCC1CCCC1)c1ccncc1	3	1	4	16	95*	10
N#CCSc1nc2cc(C(=O)N3CCC(C(N)=O)CC3)ccc2c2nc3ccccc3n12	5	-2	9	51*	0	2
CCN1/C(=N\N)c2cccc3cccc1c23	22	33	52*	7	10	-6
Cc1ccc(C(=O)/C=C\NCc2ccccc2)cc1	5	4	1	2	-5	-40
CCOc1cc(N2CCOCC2)c(OCC)cc1NC(=O)c1cc(S(=O)(=O)N2CCOCC2)ccc1C	1	nt	nt	nt	nt	nt
CC(=O)NCCC(=O)N(Cc1ccccc1)c1nc2c(C)cccc2s1	-2	0	6	nt	nt	nt
CCOC(=O)c1nn(-c2ccc(OC)cc2)c(=O)c2c(N)scc12	6	4	-1	29	-4	-4
CCCCC1=CC2=C(c3ccco3)C(=O)C(C)(OC(=O)c3ccc(OC)cc3)C(=O)C2=CN1Cc1ccccc1 (centres undefined)	44*	32	37*	20	nt	-29
CN1CCc2c(sc3nc(NCCO)n(-c4cccc(Cl)c4)c(=O)c23)C1	-17	5	4	nt	nt	nt
COc1ccc(N2CCN(CCCNC(=O)CN3C(=O)COc4ccccc43)CC2)cc1	5	2	-1	nt	nt	nt
N=c1c(C(=O)NCc2ccc3c(c2)OCO3)cc2c(=O)n3ccccc3nc2n1Cc1cccnc1	-12	4	15	74*	-4	50
CC(=O)c1ccc(NC(=O)CC2Nc3cccc4cccc(c34)NC2=O)cc1 (centres undefined)	8	14	8	83*	-1	-35
CSCCC(NC(=O)c1ccco1)C(=O)NCC(c1ccccc1)N(C)C (centres undefined)	0	8	1	nt	nt	nt
COc1cc(/C=N/NC(=O)c2ccc(CN3C(=O)c4cccc5cccc3c45)cc2)cc(OC)c1O	5	-1	-3	76*	nt	-66
COc1ccc(OC)c(NC(=S)NCc2ccccc2OC)c1	15	33	30*	11	-4	-61
COc1cc(C(=O)N(Cc2ccccc2)c2cccc(C)c2)ccc1OC(F)F	1	0	2	nt	nt	nt
CCN(CC)CCCNc1nc(SC)nc2sc3c(c12)CCN(C)C3	-28	7	71*	nt	nt	nt
Cc1cccn2c(=O)c3cc(C(N)=S)c(=N)n(CCCN4CCOCC4)c3nc12	-5	34	33*	40	0	58*
CC(O)CNC(=O)C1CCN(Cc2ccc(OCc3ccccc3)cc2)CC1 (centres undefined)	9	0	3	31	-6	63*
Cc1cc(=O)oc2cc(OCC(=O)N/N=C/c3cc([N+](=O)[O-])ccc3O)ccc12	12	10	4	73*	0	82*
CC(NC(=O)c1ccc(F)cc1)c1ccc(F)cc1 (centres undefined)	8	-5	4	3	-3	-15
CCN(CC)c1ccc(NC(=O)COC(=O)CCC(=O)c2ccc(F)cc2)cc1	1	21	10	70*	-5	-68
Cc1cccc(Nc2nnc(SCC(=O)c3c(N)n(C4CC4)c(=O)[nH]c3=O)s2)c1	-6	-10	-10	nt	nt	nt
CCCCn1c(-c2cccnc2)nc2cc3[nH]c(=O)c(C(C)C)nc3cc21	18	26	31*	nt	nt	nt
COc1ccc(OCC(=O)Nc2ccc(N3CCN(C(=O)c4ccccc4)CC3)c(Cl)c2)cc1	-3	-2	8	nt	nt	nt
